In the supplement of paper PMC6555819:

Tests used:
Assay in all cases: PBM binding z-score (relative to random genomic background probes); higher = stronger binding; sequences stand for … in GC…GCGATTGACAGCGTAGAATGAAGG
[1] = tested on: FXR:RXRa (NR concentration 270 nM, RXRa partner concentration 90 nM)
Procedure, shortened: (§1)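 Random background probes are the reference for binding z-scores. These scores derive from regression-normalized fluorescence on custom Agilent 4×180K protein-binding microarrays incubated 1 h with ligand-free nuclear receptor dimers. Binding was detected with antibodies against each partner (one per run).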

[2] = tested on: LXRa:RXRa (NR concentration 270 nM, RXRa partner concentration 90 nM)
Procedure, shortened: as §1

[3] = tested on: LXRa homodimer (NR concentration 270 nM)
Procedure, shortened: as §1

[4] = tested on: LXRb:RXRa (NR concentration 270 nM, RXRa partner concentration 90 nM)
Procedure, shortened: as §1

[5] = tested on: LXRb homodimer (NR concentration 270 nM)
Procedure, shortened: as §1

[6] = tested on: PPARa:RXRa (NR concentration 270 nM, RXRa partner concentration 90 nM)
Procedure, shortened: as §1

[7] = tested on: PPARg:RXRa (NR concentration 180 nM, RXRa partner concentration 90 nM)
Procedure, shortened: as §1

[8] = tested on: PPARg:RXRa 270nM:90nM, anti-RXR (NR concentration 270 nM, RXRa partner concentration 90 nM)
Procedure, shortened: as §1

[9] = tested on: PPARg:RXRa 30nM:10nM, anti-RXR (NR concentration 30 nM, RXRa partner concentration 10 nM)
Procedure, shortened: as §1

[10] = tested on: PPARg:RXRa 90nM:30nM, anti-RXR (NR concentration 90 nM, RXRa partner concentration 30 nM)
Procedure, shortened: as §1

[11] = tested on: PPARg:RXRa DBDmut IVT, anti-RXR (DBD mutation: RXRa K156A/R161A, NR concentration 270 nM, RXRa partner concentration 90 nM)
Procedure, shortened: as §1

[12] = tested on: PPARg:RXRa IVT, anti-PPARg (NR concentration 270 nM, RXRa partner concentration 90 nM)
Procedure, shortened: as §1

[13] = tested on: PPARg DBDmut:RXRa IVT, anti-PPARg (DBD mutation: PPARg1 K132A/R137A, NR concentration 270 nM, RXRa partner concentration 90 nM)
Procedure, shortened: as §1

[14] = tested on: PPARg DBDmut IVT, anti-PPARg (DBD mutation: PPARg1 K132A/R137A, NR concentration 270 nM)
Procedure, shortened: as §1

[15] = tested on: PPARg homodimer (NR concentration 180 nM)
Procedure, shortened: as §1

[16] = tested on: PXR:RXRa (NR concentration 270 nM, RXRa partner concentration 90 nM)
Procedure, shortened: as §1

[17] = tested on: PXR homodimer (NR concentration 270 nM)
Procedure, shortened: as §1

[18] = tested on: RARa:RXR (NR concentration 270 nM, RXRa partner concentration 90 nM)
Procedure, shortened: as §1

[19] = tested on: RARa homodimer (NR concentration 270 nM)
Procedure, shortened: as §1

[20] = tested on: RARb:RXRa (NR concentration 270 nM, RXRa partner concentration 90 nM)
Procedure, shortened: as §1

Sequence | PBM binding z-score [1] | PBM binding z-score [2] | PBM binding z-score [3] | PBM binding z-score [4] | PBM binding z-score [5] | PBM binding z-score [6] | PBM binding z-score [7] | PBM binding z-score [8] | PBM binding z-score [9] | PBM binding z-score [10] | PBM binding z-score [11] | PBM binding z-score [12] | PBM binding z-score [13] | PBM binding z-score [14] | PBM binding z-score [15] | PBM binding z-score [16] | PBM binding z-score [17] | PBM binding z-score [18] | PBM binding z-score [19] | PBM binding z-score [20]
TCTGCTAAGTCAACGATGGTCAGCTAATCTGCTA | -0.531 | -0.432 | -0.993 | -0.553 | -0.721 | -0.269 | -0.51 | 0.278 | 1.33 | 0.924 | 0.507 | -0.186 | -0.69 | -0.943 | -1.18 | -0.538 | -1.18 | -0.422 | -1.62 | 0.171
TCTTGTAGATCAATAGAGGTTAAGACAGTGCGCT | 0.684 | 3.16 | 0.434 | 1.56 | 0.045 | 1.98 | 0.205 | 1.48 | 2.9 | 2.34 | 1.86 | 0.857 | 0.686 | 0.616 | 0.896 | 2.24 | 0.168 | 1.71 | 0.602 | 0.993
ACTATTAGTTGACTTAGGGCAACCGCTACGACGC | 0.0697 | 0.317 | -0.0272 | -0.056 | 0.492 | -0.0454 | 0.482 | -0.131 | 0.1 | -0.0911 | -0.144 | 0.703 | 0.862 | 0.674 | 0.236 | 0.0683 | -0.0423 | 0.605 | 0.391 | 0.745
AGAATGAGGTTATACGTAGATCAGGGAGGAAAGT | 2.22 | 1.64 | 0.0751 | 1.53 | 0.198 | 3.09 | 1.85 | 2.09 | 0.848 | 1.57 | 3.75 | 1.91 | 1.26 | 0.799 | 0.811 | 1.18 | 0.618 | 1.66 | 0.507 | 1.47
CCTAGCAGGCCAATCTGGGTCACTCCAGGCTTGA | 0.645 | 1.09 | -0.166 | 0.329 | -1.31 | 2.6 | 1.99 | 2.05 | -0.235 | 1.03 | 4.25 | 4.76 | -0.633 | -1.01 | 0.639 | 0.543 | -0.635 | 0.754 | -0.716 | 1.48
CAAACTAGGTCAAGAGGTCCAAGTCCGCTTCCCG | 3.7 | 2.26 | 0.265 | 1.6 | 0.102 | 4.52 | 7.57 | 6.68 | 4.65 | 6.56 | 8.55 | 8.32 | 1.57 | 0.903 | 1.86 | 1.58 | 0.285 | 2.21 | 0.1 | 4.02
GAAACAGGGTCAAGGCCAGAGTACGCGTATTGAT | 7.06 | 4.18 | -0.0634 | 3.92 | -0.239 | 6.22 | 6.82 | 6.19 | 3.1 | 5.15 | 4.14 | 5.29 | 1.43 | 1.01 | 2.18 | 4.41 | 0.162 | 4.58 | 0.267 | 4.73
CCTGCTAGGTCAATGCTCAGCTAAAGCAGCTCGC | 2.82 | 1.9 | -0.307 | 1.16 | -0.142 | 2.54 | 1.2 | 1.88 | -0.451 | 0.833 | 4.63 | 3.35 | 0.0583 | -0.86 | 0.329 | 0.498 | -0.943 | 1.19 | -0.48 | 3.61
CCTACTGGGCCATCCGGTCATTGATATCAACGTT | 0.445 | 0.184 | 1.03 | 0.144 | 0.244 | 1.37 | 1.4 | 2.5 | 0.753 | 1.81 | 3.87 | 4.21 | -0.352 | -0.431 | 0.811 | -0.0327 | -0.0108 | 0.187 | -0.315 | 1.42
CGTCCAAGGTCAGAGCGGTCAGTGAATGCCGAGT | 4.97 | 4.15 | 1.27 | 2.69 | -0.231 | 3.86 | 1.33 | 2.69 | 0.148 | 1.42 | 2.63 | 2.2 | -0.349 | 0.202 | 2.18 | 3.25 | 2.78 | 3.14 | 0.595 | 4.58
GCGACTGGGGCATCAGCAGGTTACAATAACTTAA | -0.294 | -0.143 | -0.328 | 0.834 | -0.691 | 1.24 | 1.02 | 0.768 | -0.192 | 0.171 | 3.24 | 3.27 | -0.414 | -0.53 | 0.365 | 0.0826 | -0.126 | 0.651 | -0.54 | 0.753
TCATATAGGTAAAGGAGAAAGTCGAACGATATGA | 0.86 | 0.393 | -0.261 | 0.259 | -0.317 | 1.11 | 1.53 | 2.56 | 3.86 | 3.22 | 3.55 | 2.2 | 1.76 | 0.854 | 0.0719 | 0.215 | -0.235 | 0.407 | 0.331 | 0.251
TCATATAGGTAAAAGGTGTAAGTCGGTGTGGTAA | 1.13 | 1.12 | -0.0427 | 1.14 | 0.187 | 3.18 | 5.19 | 6.1 | 5.92 | 7.17 | 4.99 | 3.58 | 1.13 | 0.898 | 1.04 | 0.588 | 0.592 | 0.719 | 0.894 | 0.49
CAAACTAGGTCACAGAGGTCAAAGTGCGTGCGTA | 7.35 | 6.76 | 7.05 | 6.54 | 2.29 | 6.71 | 10.1 | 8.21 | 6.64 | 8.45 | 8.28 | 9.04 | 1.58 | 0.779 | 3.18 | 6.72 | 9.97 | 7.47 | 2.13 | 5.4
TCTGCTAGGTCAACGATGGTCAGCTGATCTGCTA | 3.18 | 2.66 | -0.222 | 1.72 | 0.146 | 3.35 | 2.72 | 3.15 | 1.81 | 2.66 | 3.61 | 4.29 | -0.0935 | 1.17 | 0.984 | 1.58 | -0.669 | 2.3 | -0.39 | 4.03
